From PubChem BioAssay (Tox21)
Values without a mark were called inactive. Inconclusive results are not listed. Where a call stands in place of a potency, no number is given. Activity calls are given as the source filed them. Unless noted, calls follow the shape of the full dose curve.

What was measured:
[1] = Nuclear factor erythroid 2-related factor 2/antioxidant responsive element (Nrf2/ARE) small molecule agonists: qHTS cell viability counter screen in human keratinocytes (AID 1919968; active = well fitted curve in the direction sought with a large enough effect in the repeat runs; an effect the other way counts as inactive or inconclusive; also: nearly all actives have a fitted effect of over 55% in size)
Method in brief: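 Parallel cytotoxicity read: KeratinoSens HaCaT cells, compound treatment 23 h, viability by CellTiter-Fluor fluorescence 1 h post-reagent.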

[2] = Nuclear factor erythroid 2-related factor 2/antioxidant responsive element (Nrf2/ARE) small molecule agonists: luciferase reporter gene qHTS assay in human keratinocytes (AID 1919969); also: nearly all actives have a fitted effect of over 35% in size
[3] = target: Gonadotropin-releasing hormone receptor (Homo sapiens) (UniProt P30968); assay: Human gonadotropin-releasing hormone receptor (GnRHR) small molecule agonists, calcium flux assay in GnRHR-HEK293 cells (AID 1920063); also: nearly all actives have a fitted effect of over 35% in size
Chain of Gonadotropin-releasing hormone receptor (Homo sapiens) (P30968 whole entry, looked up): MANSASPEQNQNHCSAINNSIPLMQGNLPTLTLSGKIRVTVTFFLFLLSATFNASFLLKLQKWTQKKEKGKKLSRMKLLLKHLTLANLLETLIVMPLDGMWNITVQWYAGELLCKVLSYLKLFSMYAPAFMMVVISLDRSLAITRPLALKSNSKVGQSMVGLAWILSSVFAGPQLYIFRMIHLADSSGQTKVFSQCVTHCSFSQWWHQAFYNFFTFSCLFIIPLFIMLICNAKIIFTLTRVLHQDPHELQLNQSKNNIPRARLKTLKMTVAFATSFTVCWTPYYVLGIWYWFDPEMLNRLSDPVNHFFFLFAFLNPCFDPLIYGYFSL
Method in brief: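 Calcium flux, agonist mode, human GnRHR stably integrated in HEK293; dye 1 h at 37 C before compound; Ex/Em=480/540 kinetic read, 3 min; 15 concentrations, triplicate.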

[4] = target: KiSS-1 receptor (Homo sapiens) (UniProt Q969F8); assay: Human kisspeptin (KISS1R) small molecule agonists, calcium flux assay in KISS1R-HEK293 cells (AID 1920064; active = well fitted curve in the direction sought with a large enough effect in the repeat runs; an effect the other way counts as inactive or inconclusive)
Chain of KiSS-1 receptor (Homo sapiens) (Q969F8 whole entry, looked up): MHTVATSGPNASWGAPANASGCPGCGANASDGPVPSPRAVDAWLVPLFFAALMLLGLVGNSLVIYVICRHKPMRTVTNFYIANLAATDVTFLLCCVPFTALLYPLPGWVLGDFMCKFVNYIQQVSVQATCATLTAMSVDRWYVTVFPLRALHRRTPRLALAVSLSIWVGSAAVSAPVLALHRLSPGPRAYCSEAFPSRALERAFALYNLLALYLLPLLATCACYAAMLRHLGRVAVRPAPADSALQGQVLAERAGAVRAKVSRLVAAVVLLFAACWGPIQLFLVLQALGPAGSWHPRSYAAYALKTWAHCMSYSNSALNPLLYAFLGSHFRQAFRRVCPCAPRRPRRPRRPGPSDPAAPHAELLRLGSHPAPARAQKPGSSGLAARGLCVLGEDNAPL
Method in brief: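 Triplicate 15-concentration series were applied to dye-loaded human KISS1R HEK293 cells, and agonist-evoked calcium fluorescence was captured for 3 min.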

[5] = G protein-coupled receptor (GPCR) small molecule agonists, calcium flux assay: HEK293 wild type cell line counter screen (AID 1920065)
Method in brief: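 Non-specific calcium responders were flagged by adding DMSO-dissolved compounds to dye-loaded cells and reading 480/540 nm fluorescence each second for 3 min; ATP served as positive control.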

[6] = p53 small molecule agonists, cell-based qHTS assay with human liver microsomes (AID 1963577)
Method in brief: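 Fluorescence of the beta-lactamase reporter in p53RE-bla cells, detected with LiveBLAzer substrate (2 h, room temperature, dark), served as the read-out after 16 h compound exposure at 37 C with human liver microsomes and NADPH, each 0.5 mg/mL final.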

[7] = p53 small molecule agonists, cell-based qHTS assay with rat liver microsomes (AID 1963578)
Method in brief: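 Cells carrying a p53 response element–beta-lactamase reporter were plated and rested 5 h, then dosed with compound in DMSO plus rat liver microsomes and NADPH, each at 0.5 mg/mL final. After 16 h at 37 C, LiveBLAzer substrate was added for 2 h.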

[8] = p53 small molecule agonists, cell-based qHTS assay with human liver microsomes: qHTS cell viability counter screen (AID 1963579); also: nearly all actives have a fitted effect of over 45% in size
Method in brief: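 Cytotoxicity counter screen: p53RE-bla, 4,000 cells/well; 5 h settle, 37 C/5% CO2; cpd + HLM 0.5 mg/mL + NADPH 0.5 mg/mL (final); 16 h, 37 C; CellTiter-Glo, 30 min RT, luminescence.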

[9] = p53 small molecule agonists, cell-based qHTS assay with rat liver microsomes: qHTS cell viability counter screen (AID 1963580); also: nearly all actives have a fitted effect of over 45% in size
Method in brief: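 Cytotoxicity counter screen: intracellular ATP measured by CellTiter-Glo luminescence in the same wells as the beta-lactamase reporter read, on HCT-116 p53RE-bla cells exposed 16 h at 37 C to compounds with rat liver microsomes and NADPH, each 0.5 mg/mL final.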

[10] = p53 small molecule agonists, cell-based qHTS assay: qHTS cell viability counter screen (AID 1963581); also: nearly all actives have a fitted effect of over 45% in size
Method in brief: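 Multiplexed with the reporter read, a CellTiter-Glo step (30 min, room temperature) gauges ATP-based viability of HCT-116 p53RE-bla cells after 16 h compound incubation at 37 C.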

[11] = p53 small molecule agonists, cell-based qHTS assay (AID 1963582; active = well fitted activation curve with a large enough effect in the signal ratio in the repeat runs, not every such curve was filed as active; the % refers to the signal ratio)
Method in brief: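 Beta-lactamase reporter cells (p53RE-bla) treated with compounds for 16 h at 37 C; FRET substrate, 2 h, room temperature; fluorescence intensity.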

[12] = target: 5-hydroxytryptamine receptor 2A (Homo sapiens) (UniProt P28223); assay: 5-hydroxytryptamine receptor 2A (HTR2A) small molecule antagonists, cell-based qHTS assay (AID 1963586); also: nearly all actives have a fitted effect of over 45% in size
Chain of 5-hydroxytryptamine receptor 2A (Homo sapiens) (P28223 whole entry, looked up): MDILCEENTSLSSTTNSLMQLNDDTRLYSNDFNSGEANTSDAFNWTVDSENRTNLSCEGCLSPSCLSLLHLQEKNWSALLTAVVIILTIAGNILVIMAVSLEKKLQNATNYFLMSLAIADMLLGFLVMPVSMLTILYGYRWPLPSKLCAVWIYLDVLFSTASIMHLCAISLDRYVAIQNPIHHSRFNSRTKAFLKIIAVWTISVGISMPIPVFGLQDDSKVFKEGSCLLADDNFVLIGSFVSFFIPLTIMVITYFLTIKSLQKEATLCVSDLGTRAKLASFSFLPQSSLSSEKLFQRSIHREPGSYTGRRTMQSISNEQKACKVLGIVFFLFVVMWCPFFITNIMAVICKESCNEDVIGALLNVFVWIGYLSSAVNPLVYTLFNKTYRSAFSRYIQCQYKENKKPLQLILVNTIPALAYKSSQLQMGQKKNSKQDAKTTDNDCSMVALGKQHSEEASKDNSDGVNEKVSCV
Method in brief: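 CHO cells stably expressing human HTR2A were plated for 18 h at 37 C, then loaded with calcium dye for 1 h. Compounds were preincubated 5 min at room temperature before DOI (4 nM solution) was added. Kinetic fluorescence was read for 3 min.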

[13] = target: 5-hydroxytryptamine receptor 2A (Homo sapiens) (UniProt P28223); assay: 5-hydroxytryptamine receptor 2A (HTR2A) small molecule agonists, cell-based qHTS assay (AID 1963587); also: nearly all actives have a fitted effect of over 30% in size
Method in brief: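 CHO cells stably expressing human HTR2A, plated 18 h, loaded with calcium dye 1 h at 37 C. Agonist mode: compounds added and intracellular calcium fluorescence recorded kinetically for 2 min at 1 sec intervals.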

[14] = target: Muscarinic acetylcholine receptor M1 (Homo sapiens) (UniProt P11229); assay: Cholinergic receptor muscarinic 1 (CHRM1) small molecule antagonists, cell-based qHTS assay (AID 1963588); also: nearly all actives have a fitted effect of over 40% in size; also: potency is read from the fitted curve at half-maximal effect
Chain of Muscarinic acetylcholine receptor M1 (Homo sapiens) (P11229 whole entry, looked up): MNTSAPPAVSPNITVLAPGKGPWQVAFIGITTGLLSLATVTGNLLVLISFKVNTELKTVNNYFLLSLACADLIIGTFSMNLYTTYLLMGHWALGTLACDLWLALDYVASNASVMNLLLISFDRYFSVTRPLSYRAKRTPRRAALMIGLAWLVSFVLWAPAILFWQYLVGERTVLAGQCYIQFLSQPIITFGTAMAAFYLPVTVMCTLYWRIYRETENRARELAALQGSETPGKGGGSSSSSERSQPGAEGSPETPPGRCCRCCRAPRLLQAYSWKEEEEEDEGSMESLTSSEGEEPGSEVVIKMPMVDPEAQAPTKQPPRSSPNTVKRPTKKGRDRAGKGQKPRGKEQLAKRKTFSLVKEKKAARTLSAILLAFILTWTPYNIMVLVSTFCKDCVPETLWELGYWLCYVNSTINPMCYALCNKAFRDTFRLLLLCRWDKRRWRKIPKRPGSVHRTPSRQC
Method in brief: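 Compounds were tested at 15 concentrations in three independent runs. Dye-loaded CHRM1-CHO cells were exposed 5 min at room temperature before stimulation by acetylcholine added at 50nM. Intracellular calcium was read kinetically on FDSS for 3 min.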

[15] = target: Muscarinic acetylcholine receptor M1 (Homo sapiens) (UniProt P11229); assay: Cholinergic receptor muscarinic 1 (CHRM1) small molecule agonists, cell-based qHTS assay (AID 1963589); also: nearly all actives have a fitted effect of over 35% in size
Method in brief: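 qHTS, 15-point titration, 3 independent runs: compounds pin-transferred onto dye-loaded CHRM1-CHO cells (human M1), calcium fluorescence followed every second to detect agonism.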

[16] = cAMP Responsive Elements (CRE) small molecule agonists, cell-based qHTS assay (AID 1963590)
Method in brief: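 Quantitative HTS for CRE agonists: HEK 293T CRE-bla cells, overnight plating, 3 h compound incubation at 37 C/5% CO2, then 2 h room-temperature LiveBLAzer B/G FRET substrate loading.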

[17] = cAMP Responsive Elements (CRE) small molecule antagonists, cell-based qHTS assay (AID 1963591; active = well fitted inhibition curve with a large enough effect in the signal ratio in the repeat runs, not every such curve was filed as active; the % refers to the signal ratio)
Method in brief: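 Fluorescence intensity from cleaved LiveBLAzer B/G substrate (2 h, room temperature) quantified CRE-bla activity in HEK 293T cells exposed 3 h to compound with 0.25 uM final NKH477.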

[18] = target: Beta-2 adrenergic receptor (Homo sapiens) (UniProt P07550); assay: Adrenergic beta2 receptor (ADRB2) small molecule antagonists, cell-based qHTS assay (AID 1963592); also: series mostly up to about 92 µM; nearly all actives have a fitted effect of over 50% in size
Chain of Beta-2 adrenergic receptor (Homo sapiens) (P07550 whole entry, looked up): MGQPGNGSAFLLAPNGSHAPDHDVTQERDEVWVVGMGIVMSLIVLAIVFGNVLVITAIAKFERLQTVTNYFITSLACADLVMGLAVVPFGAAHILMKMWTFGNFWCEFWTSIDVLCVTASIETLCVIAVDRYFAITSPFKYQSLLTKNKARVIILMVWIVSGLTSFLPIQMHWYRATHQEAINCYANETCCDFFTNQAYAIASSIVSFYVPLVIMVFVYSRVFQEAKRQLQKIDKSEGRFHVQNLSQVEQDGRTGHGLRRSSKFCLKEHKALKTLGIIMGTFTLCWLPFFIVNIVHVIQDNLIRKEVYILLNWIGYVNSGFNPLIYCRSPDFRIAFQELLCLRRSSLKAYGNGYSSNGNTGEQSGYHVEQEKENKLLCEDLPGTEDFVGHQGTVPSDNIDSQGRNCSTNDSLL
Method in brief: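 Assay format: CHO-ADRB2 cells, 18-20hr seeding at 37C/5% CO2, then compound plus 1nM isoproterenol agonist mix for 0.5hr RT. Homogeneous time-resolved fluorescence cAMP detection after 1hr, expressed as 665/615 nm ratio.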

[19] = target: D(2) dopamine receptor (Homo sapiens) (UniProt P14416); assay: Dopamine D2 receptor (DRD2) small molecule agonists, cell-based qHTS assay (AID 1963594); also: nearly all actives have a fitted effect of over 35% in size
Chain of D(2) dopamine receptor (Homo sapiens) (P14416 whole entry, looked up): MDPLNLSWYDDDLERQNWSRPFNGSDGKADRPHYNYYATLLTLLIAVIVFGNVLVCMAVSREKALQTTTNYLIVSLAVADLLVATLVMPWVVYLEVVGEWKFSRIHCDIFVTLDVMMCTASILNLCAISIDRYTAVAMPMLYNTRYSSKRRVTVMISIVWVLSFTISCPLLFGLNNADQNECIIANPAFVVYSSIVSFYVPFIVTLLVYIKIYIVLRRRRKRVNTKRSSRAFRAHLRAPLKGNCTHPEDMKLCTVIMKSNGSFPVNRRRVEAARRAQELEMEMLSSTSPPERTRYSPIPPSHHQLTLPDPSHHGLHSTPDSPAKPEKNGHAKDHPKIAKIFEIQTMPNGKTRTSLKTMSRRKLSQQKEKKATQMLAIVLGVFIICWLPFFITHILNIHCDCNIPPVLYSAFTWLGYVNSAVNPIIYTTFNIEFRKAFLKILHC
Method in brief: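 HEK293 cells stably expressing human DRD2, pre-treated with PDE inhibitor Ro20-1724 (0.1 mM final) and compound 10 min at room temperature, then stimulated with NKH477 (200nM […]) for 30 min. cAMP read by HTRF (665/620 nm).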

[20] = target: D(2) dopamine receptor (Homo sapiens) (UniProt P14416); assay: Dopamine D2 receptor (DRD2) small molecule antagonists, cell-based qHTS assay (AID 1963595; active = well fitted inhibition curve with a large enough effect in the signal ratio in the repeat runs, with a control signal flat; the % refers to the signal ratio)
Method in brief: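 In this cell-based antagonist screen, compounds act for 10 min at room temperature before a 30 min challenge with 12 nM quinpirole and 200 nM NKH477. cAMP is quantified by HTRF competition in DRD2-HEK293 cells containing 0.1 mM Ro20-1724.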

SMILES	Potency [1]	Potency [2]	Potency [3]	Potency [4]	Potency [5]	Potency [6]	Potency [7]	Potency [8]	Potency [9]	Potency [10]	Potency [11]	Potency [12]	Potency [13]	Potency [14]	Potency [15]	Potency [16]	Potency [17]	Potency [18]	Potency [19]	Potency [20]
c1ccc2c(c1)CCCC2	inactive	inactive	inactive	inactive	inactive	inactive	inactive	inactive	inactive	inactive	inactive	inactive	inactive	inactive	inactive	inactive	inactive	inactive	inactive	inactive
CN(C)P(=O)(N(C)C)N(C)C	inactive	inactive	inactive	inactive	inactive	inactive	inactive	inactive	inactive	inactive	inactive	inactive	inactive	inactive	inactive	inactive	inactive	inactive	inactive	inactive
Cc1cccc([N+](=O)[O-])c1	inactive	inactive	inactive	inactive	inactive	inactive	inactive	inactive	inactive	inactive	inactive	inactive	inactive	inactive	inactive	inactive	inactive	inactive	inactive	
CCOS(C)(=O)=O	inactive	inactive	inactive	inactive	inactive	inactive	inactive	inactive	inactive	inactive	inactive	inactive	inactive	inactive	inactive	inactive	inactive	inactive	inactive	inactive
COc1nc(C)nc(NC(=O)NS(=O)(=O)c2ccccc2Cl)n1	inactive	inactive	inactive	inactive	inactive	inactive	inactive	inactive	inactive	inactive	inactive	inactive	inactive	inactive	inactive	inactive	inactive	inactive	inactive	inactive
O=Cc1ccco1	inactive	inactive	inactive	inactive	inactive	inactive	inactive	inactive	inactive	inactive	inactive	inactive	inactive	inactive	inactive	inactive	inactive	inactive	inactive	
C1CC2OC2CC1C1CO1 (configuration not stated)	inactive	inactive	inactive	inactive	inactive	inactive	inactive	inactive	inactive	inactive	inactive	inactive	inactive	inactive	inactive	inactive	inactive	inactive	inactive	inactive
CC[N+]1(CC)CCC(OC(=O)C(O)(c2ccccc2)c2ccccc2)C1 (configuration not stated)	inactive	inactive	inactive	inactive	inactive	inactive	inactive	inactive	inactive	inactive	inactive	inactive	inactive	2.3 nM (active)	inactive	inactive	inactive	inactive	inactive	inactive
O=P(O)(O)CN(CP(=O)(O)O)CP(=O)(O)O	inactive	inactive	inactive	inactive	inactive	inactive	inactive	inactive	inactive	inactive	inactive	inactive	inactive	inactive	inactive	inactive	inactive	inactive	inactive	inactive
COC(=O)C(Br)CBr (configuration not stated)	inactive	inactive	inactive	inactive	inactive	inactive	inactive	inactive	inactive	inactive	inactive	inactive	inactive	inactive	inactive	inactive	inactive	inactive	inactive	inactive
Clc1nc(Cl)nc(Cl)n1	inactive	inactive	inactive	inactive	inactive	inactive	inactive	inactive	inactive	inactive	inactive	inactive	inactive	inactive	inactive	inactive	inactive	inactive	inactive	inactive
C[C@@H]1CN(C2CCC(C#N)(c3ccc(F)cc3)CC2)CC[C@]1(C(=O)O)c1ccccc1 (some centres not stated)	inactive	inactive	inactive	inactive	inactive	inactive	inactive	inactive	inactive	inactive	inactive	inactive	inactive	inactive	inactive	inactive	inactive	inactive	inactive	
CCCCCCCCCl	inactive	inactive	inactive	inactive	inactive	inactive	inactive	inactive	inactive	inactive	inactive	inactive	inactive	inactive	inactive	inactive	inactive	inactive	inactive	inactive
O=NN1CCCCCC1	inactive	inactive	inactive	inactive	inactive	inactive	inactive	inactive	inactive	inactive	inactive	inactive	inactive	inactive	inactive	inactive	inactive	inactive	inactive	inactive
FC(Cl)(Cl)Cl	inactive	inactive	inactive	inactive	inactive	inactive	inactive	inactive	inactive	inactive	inactive	inactive	inactive	inactive	inactive	inactive	inactive	inactive	inactive	inactive
